# “And” between values parts separate entries of the source, which are not always exact repeats. Identical values can stand only once. Results filed as inconclusive are left out. Entries that show only a call come without a potency. Some compounds were tested as several samples or in several runs, with calls that do not always agree. The source made the active and inactive calls. Calls follow the shape of the dose curve; as a rule, active = well fitted curve in the direction sought with a large enough effect in the repeat runs; inconclusive = weak or mixed curves; inactive = no such curve, though single readings can be large; an effect the other way counts as inactive or inconclusive.
# Tests used:
# [1] = biological target: Cytochrome P450 2C19 (Homo sapiens) (UniProt P33261); assay: Cytochrome P450 Family 2 Subfamily C Member 19 (CYP2C19) small molecule antagonists: luciferase reporter qHTS assay (AID 1671197); also: nearly all actives have a fitted effect of over 65% in size; also: potency is read from the fitted curve at half-maximal effect; as to activity change, negative = inhibition: series mostly up to about 120 µM
# Sequence of Cytochrome P450 2C19 (Homo sapiens) (P33261 whole entry, looked up): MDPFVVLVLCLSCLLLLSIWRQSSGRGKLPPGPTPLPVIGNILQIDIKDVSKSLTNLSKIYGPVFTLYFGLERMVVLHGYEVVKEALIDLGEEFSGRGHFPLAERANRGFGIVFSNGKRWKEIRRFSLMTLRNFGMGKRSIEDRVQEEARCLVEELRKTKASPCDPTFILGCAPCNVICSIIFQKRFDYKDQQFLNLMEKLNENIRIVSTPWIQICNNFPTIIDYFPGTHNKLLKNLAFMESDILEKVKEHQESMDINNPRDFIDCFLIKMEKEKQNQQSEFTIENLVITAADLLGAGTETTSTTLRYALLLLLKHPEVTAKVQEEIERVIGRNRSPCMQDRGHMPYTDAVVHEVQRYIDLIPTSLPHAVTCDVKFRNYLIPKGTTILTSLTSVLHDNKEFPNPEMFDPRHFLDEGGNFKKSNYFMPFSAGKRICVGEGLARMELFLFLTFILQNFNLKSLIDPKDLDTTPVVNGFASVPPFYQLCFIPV
# Summary of the method: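 Inhibition of CYP2C19 was scored from loss of luminescence in a P450-Glo proluciferin substrate assay, NADPH-started and run 1 h at 37C, with ketoconazole as positive control.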
# [2] = biological target: Cytochrome P450 2C9 (Homo sapiens) (UniProt P11712); assay: Cytochrome P450 Family 2 Subfamily C Member 9 (CYP2C9) small molecule antagonists: luciferase reporter qHTS assay (AID 1671198); also: nearly all actives have a fitted effect of over 50% in size; also: potency is read from the fitted curve at half-maximal effect; as to activity change, negative = inhibition: series mostly up to about 120 µM
# Sequence of Cytochrome P450 2C9 (Homo sapiens) (P11712 whole entry, looked up): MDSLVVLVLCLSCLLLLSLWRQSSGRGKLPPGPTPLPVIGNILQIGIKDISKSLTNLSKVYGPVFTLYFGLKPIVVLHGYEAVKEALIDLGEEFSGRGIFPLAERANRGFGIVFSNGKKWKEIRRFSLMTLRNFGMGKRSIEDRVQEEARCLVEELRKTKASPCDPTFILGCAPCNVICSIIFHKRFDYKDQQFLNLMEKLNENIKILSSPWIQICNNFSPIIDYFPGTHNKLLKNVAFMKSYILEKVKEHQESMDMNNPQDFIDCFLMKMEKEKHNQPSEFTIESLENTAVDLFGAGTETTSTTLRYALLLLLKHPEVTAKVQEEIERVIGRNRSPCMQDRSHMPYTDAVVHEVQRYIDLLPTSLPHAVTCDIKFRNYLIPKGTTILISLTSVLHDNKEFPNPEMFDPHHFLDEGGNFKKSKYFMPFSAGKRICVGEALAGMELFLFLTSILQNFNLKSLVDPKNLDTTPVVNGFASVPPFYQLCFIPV
# Summary of the method: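 CYP2C9 activity was measured with a P450-Glo proluciferin substrate. Enzyme–substrate mix was held with compound for 10 min at room temperature, then NADPH regeneration solution was added for 1 h at 37C. Luciferin product was read as luminescence.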
# [3] = biological target: Cytochrome P450 1A2 (Homo sapiens) (UniProt P05177); assay: Cytochrome P450 Family 1 Subfamily A Member 2 (CYP1A2) small molecule antagonists: luciferase reporter qHTS assay (AID 1671199); also: nearly all actives have a fitted effect of over 50% in size; also: potency is read from the fitted curve at half-maximal effect; as to activity change, negative = inhibition: series mostly up to about 120 µM
# Sequence of Cytochrome P450 1A2 (Homo sapiens) (P05177 whole entry, looked up): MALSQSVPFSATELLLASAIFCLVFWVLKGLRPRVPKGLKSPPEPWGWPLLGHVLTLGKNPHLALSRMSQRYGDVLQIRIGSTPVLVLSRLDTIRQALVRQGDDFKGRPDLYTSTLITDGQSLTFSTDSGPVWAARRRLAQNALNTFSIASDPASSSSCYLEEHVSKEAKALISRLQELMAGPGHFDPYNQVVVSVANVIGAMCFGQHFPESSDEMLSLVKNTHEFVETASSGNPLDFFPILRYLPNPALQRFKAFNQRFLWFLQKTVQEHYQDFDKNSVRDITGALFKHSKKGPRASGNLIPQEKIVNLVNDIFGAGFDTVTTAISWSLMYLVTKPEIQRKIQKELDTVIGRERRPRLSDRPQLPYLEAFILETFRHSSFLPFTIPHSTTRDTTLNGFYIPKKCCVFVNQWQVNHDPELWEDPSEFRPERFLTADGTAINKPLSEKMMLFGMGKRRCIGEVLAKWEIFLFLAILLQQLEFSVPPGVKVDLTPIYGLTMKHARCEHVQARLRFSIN
# Summary of the method: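 Steps: enzyme-substrate mix dispensed; test compounds and furafylline control pinned in; 10 min room temperature; NADPH regeneration solution added, 1 h; reaction stopped with luciferin detection reagent; luminescence read after 20 min.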
# [4] = biological target: Voltage-gated inwardly rectifying potassium channel KCNH2 (Homo sapiens) (UniProt Q12809); assay: Human Ether-a-go-go-Related Gene (hERG) channel small molecule antagonists: fluorescence cell-based qHTS assay (AID 1671200);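 also: hERG-expressing U2OS cells given a thallium stimulus after FluxOR II dye loading; series mostly up to about 77 µM; nearly all actives have a fitted effect of over 50% in size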
# Sequence of Voltage-gated inwardly rectifying potassium channel KCNH2 (Homo sapiens) (Q12809 whole entry, looked up): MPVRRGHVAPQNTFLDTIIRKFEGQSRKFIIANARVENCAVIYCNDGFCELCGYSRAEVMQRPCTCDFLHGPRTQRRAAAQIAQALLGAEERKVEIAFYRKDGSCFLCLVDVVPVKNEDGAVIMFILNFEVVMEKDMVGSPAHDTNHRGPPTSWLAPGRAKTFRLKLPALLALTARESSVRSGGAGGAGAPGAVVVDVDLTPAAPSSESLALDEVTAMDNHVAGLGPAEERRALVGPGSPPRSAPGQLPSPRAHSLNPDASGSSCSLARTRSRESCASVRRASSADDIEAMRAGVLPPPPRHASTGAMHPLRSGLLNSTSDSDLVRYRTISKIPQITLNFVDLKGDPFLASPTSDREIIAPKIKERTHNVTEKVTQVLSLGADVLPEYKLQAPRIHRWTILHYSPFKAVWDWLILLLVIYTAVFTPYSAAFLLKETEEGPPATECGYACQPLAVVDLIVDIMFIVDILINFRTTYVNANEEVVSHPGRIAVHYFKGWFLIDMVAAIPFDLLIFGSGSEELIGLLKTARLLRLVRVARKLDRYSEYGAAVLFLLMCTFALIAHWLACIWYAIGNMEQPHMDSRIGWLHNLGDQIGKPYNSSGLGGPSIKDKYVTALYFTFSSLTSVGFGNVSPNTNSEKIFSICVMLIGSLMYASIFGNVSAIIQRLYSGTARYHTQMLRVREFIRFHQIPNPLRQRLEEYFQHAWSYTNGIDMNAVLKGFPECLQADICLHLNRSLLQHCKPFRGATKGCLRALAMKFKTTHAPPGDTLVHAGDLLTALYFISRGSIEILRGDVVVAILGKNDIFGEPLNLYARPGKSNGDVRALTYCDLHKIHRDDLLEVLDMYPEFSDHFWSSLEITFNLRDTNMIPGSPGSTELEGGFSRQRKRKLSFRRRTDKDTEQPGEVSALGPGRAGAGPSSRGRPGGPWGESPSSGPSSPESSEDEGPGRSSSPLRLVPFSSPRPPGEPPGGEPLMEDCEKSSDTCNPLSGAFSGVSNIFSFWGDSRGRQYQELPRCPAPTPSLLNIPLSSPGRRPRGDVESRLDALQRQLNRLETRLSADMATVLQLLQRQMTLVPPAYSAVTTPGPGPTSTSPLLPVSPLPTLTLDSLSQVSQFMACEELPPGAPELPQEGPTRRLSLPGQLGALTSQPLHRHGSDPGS
# Summary of the method: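 Fluorescence at 540 nm emission (480 nm excitation) was recorded kinetically for 2 min at 1-second intervals once the thallium-containing stimulus reached cells previously loaded with FluxOR II dye.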
# [5] = biological target: Cytochrome P450 3A4 (Homo sapiens) (UniProt P08684); assay: Cytochrome P450 Family 3 Subfamily A Member 4 (CYP3A4) small molecule antagonists: luciferase reporter qHTS assay (AID 1671201); also: nearly all actives have a fitted effect of over 50% in size; also: potency is read from the fitted curve at half-maximal effect; as to activity change, negative = inhibition: series mostly up to about 120 µM
# Sequence of Cytochrome P450 3A4 (Homo sapiens) (P08684 whole entry, looked up): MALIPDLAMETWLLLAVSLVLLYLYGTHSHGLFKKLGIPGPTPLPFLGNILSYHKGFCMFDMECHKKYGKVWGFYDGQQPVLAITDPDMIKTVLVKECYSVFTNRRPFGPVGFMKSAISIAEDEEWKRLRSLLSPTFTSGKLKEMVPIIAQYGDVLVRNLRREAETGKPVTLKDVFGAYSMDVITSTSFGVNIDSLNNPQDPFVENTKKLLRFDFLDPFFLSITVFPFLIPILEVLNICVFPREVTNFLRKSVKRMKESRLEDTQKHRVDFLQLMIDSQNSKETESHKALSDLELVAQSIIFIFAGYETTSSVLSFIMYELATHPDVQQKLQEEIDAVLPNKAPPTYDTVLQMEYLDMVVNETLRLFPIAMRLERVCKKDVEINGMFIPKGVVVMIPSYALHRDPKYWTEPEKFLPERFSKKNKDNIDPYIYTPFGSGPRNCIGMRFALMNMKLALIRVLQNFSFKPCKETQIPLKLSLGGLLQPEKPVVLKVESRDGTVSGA
# Summary of the method: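 qHTS, 1536-well. CYP3A4 + proluciferin substrate, cpd 10 min RT → NADPH regen 1 h RT → detection reagent 20 min → luminescence (RLU). Ketoconazole positive control.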
SMILES,Potency [1],Potency [2],Potency [3],Potency [4],Potency [5],"activity change, negative = inhibition [1]","activity change, negative = inhibition [3]"
CC(C)NC(=O)N1CC(=O)N(c2cc(Cl)cc(Cl)c2)C1=O,7.96 µM (active) and 8.94 µM (active),1.26 µM (active),12.6 µM (active),inactive,inactive,,
Nc1ccc(Br)cc1,50.2 µM (active) and 39.9 µM (active),35.5 µM (active) and 35.6 µM (active),44.8 µM (active),,,,
C=C(C)CCl,,inactive,,,inactive,3.29% [at 10.5 µM] (inactive),-9.56% [at 10.5 µM] (inactive)
CN(N=O)c1ccccc1,inactive,inactive,inactive,inactive,inactive,,
O=c1[nH]c2ccccc2c(=O)o1,inactive,inactive,inactive and 35.6 µM (active),inactive,inactive,,
O=c1n(Cl)c(=O)n(Cl)c(=O)n1Cl,inactive,inactive,inactive,inactive,inactive,,
Cc1ccc([N+](=O)[O-])cc1C,inactive,inactive,inactive,inactive,inactive,,
O=C(NC(=O)c1c(F)cccc1F)Nc1cc(Cl)c(OC(F)(F)C(F)C(F)(F)F)cc1Cl (stereo not given),10 µM (active) and 34.7 µM (active),11.2 µM (active) and 17.4 µM (active),inactive,inactive,inactive,,
CC(C)OC(=O)Nc1cccc(Cl)c1,24.8 µM (active) and 31.7 µM (active),55.6 µM (active) and 71 µM (active),9.89 µM (active) and 8.94 µM (active),inactive,inactive,,
CCCN(CCC)c1c([N+](=O)[O-])cc(C(F)(F)F)cc1[N+](=O)[O-],39.8 µM (active) and 35.6 µM (active),22.4 µM (active),20 µM (active),inactive,,,
CCCN(CCC)N=O,inactive,inactive,inactive,,inactive,,
COC(=O)NS(=O)(=O)c1ccc(N)cc1,71.3 µM (active) and inactive,,inactive,,inactive,,
Cc1ccccc1O,inactive,inactive,39.9 µM (active),,inactive,,
O=S(=O)(c1ccc(O)cc1)c1ccc(O)cc1,,inactive,inactive,inactive,inactive,,
CCOP(OCC)OCC,,inactive,inactive,inactive,inactive,,
Cn1cc(-c2ccccc2)c(=O)c(-c2cccc(C(F)(F)F)c2)c1,,34.7 µM (active) and 31.7 µM (active),19.5 µM (active) and 17.8 µM (active),inactive,12.3 µM (active) and 12.6 µM (active),,

SMILES,Potency [1],Potency [2],Potency [3],Potency [4],Potency [5],"activity change, negative = inhibition [1]","activity change, negative = inhibition [3]"
c1ccc2c(c1)Oc1ccccc1O2,inactive,inactive,,inactive,inactive,,
COP(N)(=O)SC (stereo not given),39.3 µM (active) and inactive,,inactive,,inactive,,
CCCCOC(=O)c1ccccc1C(=O)OCCCC,5.64 µM (active) and 3.99 µM (active),35.6 µM (active),5.03 µM (active) and 8.94 µM (active),,inactive,,
CC(C)OC(=O)Nc1ccccc1,40 µM (active),,28.3 µM (active) and 39.9 µM (active),inactive,inactive,,
Cc1ccc(N)cc1N,34.6 µM (active) and 31.7 µM (active),34.6 µM (active) and 39.9 µM (active),30.9 µM (active) and 35.6 µM (active),,30.9 µM (active),,
OC(O)C(Cl)(Cl)Cl,inactive,,inactive,inactive,inactive,,
O=NN1CCCC1,,inactive,33.2 µM (active) and inactive,inactive,inactive,,
CN(C)[C@@H]1C(=O)C(C(N)=O)=C(O)[C@@]2(O)C(=O)C3=C(O)c4c(O)cccc4[C@@](C)(O)[C@H]3C[C@@H]12,inactive,,,,inactive,,
CCNc1nc(NC(C)C)nc(SC)n1,,inactive,8.02 µM (active) and 11.2 µM (active),inactive,inactive,,
Clc1cccc(Cl)c1Cl,35.2 µM (active) and inactive,inactive,inactive,,inactive,,
Cc1cc(-c2cc(C)c(N)c(C)c2)cc(C)c1N,10.1 µM (active) and 8.78 µM (active),40 µM (active) and 22 µM (active),712 nM (active) and 311 nM (active),,34.9 µM (active),,
[O-][Cl+2]([O-])O,inactive,inactive,inactive,,inactive,,
OCCN(CCO)CCO,inactive,inactive,,,inactive,,
CCOP(=S)(OCC)Oc1cnc2ccccc2n1,inactive and 448 nM (active),inactive and 1.12 µM (active),inactive and 2.24 µM (active),,inactive and 6.33 µM (active),,
COC(=O)c1ccccc1C(=O)OC,,inactive,31.9 µM (active) and 25.2 µM (active),inactive,inactive,,

# From PubChem BioAssay (Tox21)
